# NadD block: inhibitors of S. aureus NadD, primary screen, biochemical, colorimetric, uHTS | inhibition, % at 20 µM | Nicotinate-nucleotide adenylyltransferase NadD (Staphylococcus aureus N315) | purified NadD enzyme, colorimetric absorbance read-out | 360,000 compounds, 0.78% hits; in the data active = inhibition above about 26%
# DAGLB inh: DAGLB lipase inhibitors, primary screen, biochemical, fluorescence, HTS; Diacylglycerol lipase-beta (Homo sapiens), Q8NCG7; HEK293T DAGLB membrane lysate, EnzChek fluorogenic substrate; inhibition, % at 5.17 µM; 340,000 compounds, 0.059% hits; in the data active = inhibition above about 34%;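 note: 0% = enzyme with vehicle and 100% = wells lacking enzyme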
# sPLA2-III inh: human group III sPLA2 inhibitors, primary screen, biochemical, QFRET, BODIPY PC-A2 liposome substrate; 370,000 compounds, 0.56% hits; Group 3 secretory phospholipase A2 (Homo sapiens), Q9NZ20; QFRET BODIPY PC-A2 liposome hydrolysis, fluorescence; inhibition, % at 12.2 µM; AID 743126, 2013;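 active = inhibition above mean plus 3 SD of compounds lying within the high and low control bounds, cut at about 19% in these data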;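 note: 0% = median of test compound wells and 100% = no enzyme DMSO wells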
# ARNT-TACC3 inh: disruptors of ARNT/TACC3 protein interaction, primary screen, biochemical, AlphaScreen, single concentration; Transforming acidic coiled-coil-containing protein 3 (Homo sapiens), Q9Y6A5; AlphaScreen His-ARNT PAS-B/GST-TACC3 binding, luminescence; TACC3 fragment carries E629A point mutation; inhibition, % at 9.99 µM; 390,000 compounds, 0.66% hits;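 active = mean inhibition of replicates at least 50% and at least half of replicates each reaching 50%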;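 note: 0% = complete ARNT plus TACC3 wells and 100% = ARNT alone without TACC3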
# Neddylation inh: inhibitors of cullin neddylation, primary screen, biochemical, TR-FRET, uHTS, NAE and Ubc12 | NEDD8-conjugating enzyme Ubc12 (Homo sapiens) + NEDD8-activating enzyme E1 regulatory … | 360,000 compounds, 0.58% hits | inhibition, % at 25 µM | AID 651699, 2012; in the data active = inhibition above about 36%
# Target sequence (P61081 whole entry, looked up): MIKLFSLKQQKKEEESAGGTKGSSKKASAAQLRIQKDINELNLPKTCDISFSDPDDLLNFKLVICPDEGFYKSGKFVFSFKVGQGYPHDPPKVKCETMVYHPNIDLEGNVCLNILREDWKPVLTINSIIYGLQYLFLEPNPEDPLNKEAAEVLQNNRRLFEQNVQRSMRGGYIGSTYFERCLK
# Target sequence (Q13564 whole entry, looked up): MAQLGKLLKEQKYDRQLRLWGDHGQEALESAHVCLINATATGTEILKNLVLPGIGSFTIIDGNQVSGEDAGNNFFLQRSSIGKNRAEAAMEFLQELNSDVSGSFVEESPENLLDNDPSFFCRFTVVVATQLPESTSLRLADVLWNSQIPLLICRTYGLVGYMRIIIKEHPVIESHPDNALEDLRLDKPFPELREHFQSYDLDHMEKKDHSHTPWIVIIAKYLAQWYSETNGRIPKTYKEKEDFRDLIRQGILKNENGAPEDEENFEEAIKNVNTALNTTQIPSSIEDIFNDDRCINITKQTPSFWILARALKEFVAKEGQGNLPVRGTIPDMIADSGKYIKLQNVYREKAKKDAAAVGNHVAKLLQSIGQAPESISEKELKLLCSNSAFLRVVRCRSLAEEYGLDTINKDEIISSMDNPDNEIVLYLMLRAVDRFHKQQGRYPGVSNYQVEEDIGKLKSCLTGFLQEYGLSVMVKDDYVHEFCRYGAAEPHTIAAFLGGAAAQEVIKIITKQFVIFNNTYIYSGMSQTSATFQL
# NadD conf: inhibitors of S. aureus NadD, confirmation, biochemical, colorimetric, single concentration | shares compounds with NadD block | purified S. aureus NadD, colorimetric enzyme assay | inhibition, % at 20 µM | 2,000 compounds, 13% hits; in the data active = inhibition mostly above about 42%, no sharp cut-off; inactive = mostly below about 42%
# The depositor's hits bear a star; i = inactive; / = no result given. Sampled rows, rich in hits. Any-hit rate of the full collection: about 2%.
SMILES,NadD block,DAGLB inh,sPLA2-III inh,ARNT-TACC3 inh,Neddylation inh,NadD conf
CCc1cc2c(cc3c(=O)n(CC(=O)NCCCN4CCCCCC4)nc(CC)n32)s1,31*,0,-4,4,-3,-13
CC(C)c1ccc(Nc2nnc(SCC(=O)Nc3ncc(S(=O)(=O)c4ccc([N+](=O)[O-])cc4)s3)s2)cc1,36*,2,-8,2,-17,9
COc1cccc(-c2ccc([C@H]3[C@@H](CO)N(C(=O)c4ccccn4)[C@H]3C#N)cc2)c1,/,/,/,25,/,/
CCN1CCN(Cc2ccc(NC(=O)c3ccc(C)c(NC(=O)c4c[nH]c5cc(C(F)(F)F)ccc5c4=O)c3)cc2C(F)(F)F)CC1,36*,-3,-14,-7,5,-5
COc1ccccc1N(C)S(=O)(=O)c1ccc(Cl)c(C(=O)NNC(=O)c2ccccc2O)c1,5,8,11,4,18,/
O=C(N/N=C/c1ccc(N2CCOCC2)s1)c1ccccc1Br,-2,-1,5,/,-3,/
Cc1cc(N2CCCC2)nc2ccc(NC(=S)NC(C)C)cc12,11,1,10,6,/,/
Cc1ccc(C)c(SCC(=O)Nc2cccc(S(=O)(=O)N3CCOCC3)c2)c1,-8,-3,-13,-12,5,/
CCOc1ccc(S(=O)(=O)N2CN(c3cccc(C(C)=O)c3)c3nc4ccccc4nc32)cc1,30*,0,-1,-6,7,8
CCn1c2ccccc2c2c3ncc4cccn4c3ccc21,39*,1,-11,-31,/,5
Cc1c(C2Nc3ccccc3NC3=C2C(=O)CC(C)(C)C3)cnn1C (configuration not stated),-4,-3,-24,2,-17,/
C/C(=N\NC(=O)c1ccc(OC2OCCOC2Oc2ccc(C(=O)N/N=C(\C)c3ccncc3)cc2)cc1)c1ccncc1 (configuration not stated),32*,-1,9,0,-3,11
CCOC(=O)c1cc2c(=O)n3ccccc3nc2n(Cc2ccco2)c1=NC(=O)c1cccc(OC)c1,45*,2,-1,2,/,8
Cc1ccc(Cn2c(C3CCCN3c3nc(-c4ccc(F)cc4)cs3)nc3cc(Cl)c(Cl)cc32)cc1 (configuration not stated),49*,-5,2,-12,-31,26
O=C(c1cccnc1)N1CCCCN2[C@H](CO)[C@H](c3ccc(C#Cc4ccccc4)cc3)[C@@H]2C1,/,/,/,6,/,/
CCNC(=O)C[C@H]1CC[C@@H]2[C@H](COc3ccc(NC(=O)C4CCCCC4)cc3C(=O)N2C)O1,/,/,/,-8,/,/
O=C(COc1ccc(Cl)cc1)N/N=C/c1cccc2cccnc12,-2,-2,7,9,-80,/
O=C(C[C@H]1C[C@H]2c3cc(NS(=O)(=O)c4ccc(F)cc4)ccc3O[C@H]2[C@H](CO)O1)N1CCOCC1,/,/,/,-2,/,/
Cc1cccc(C)c1NC(=O)COC(=O)c1c2c(nc3ccccc13)/C(=C\c1ccc3c(c1)OCO3)CCC2,48*,-47,-275,-3,-14,6
CN(C)CCCNC(=O)C[C@H]1CC[C@@H]2[C@@H](COc3ccc(NC(=O)c4ccc5c(c4)OCO5)cc3C(=O)N2C)O1,/,/,/,15,/,/
Cc1sc(NC(=O)c2sc3nc4c(C)cccc4cc3c2N)c(C#N)c1C,62*,7,-16,-5,-6,7
CCOc1ccc(CCN2C(=S)N([C@@H](Cc3ccc(O)cc3)CN3CCC[C@@H]3CN3C(=S)NC[C@@H]3Cc3ccc(O)cc3)C[C@@H]2Cc2ccc(O)cc2)cc1,36*,/,-26,/,-1,23
CCCC(=O)Nc1ccc2c(c1)OC[C@@H](C)N(Cc1ccccc1)C[C@H](C)[C@H](OC)CN(C)C2=O,/,/,/,-8,/,/
COc1cccc(C(=O)Nc2ccc3c(c2)C(=O)N(C)C[C@H](OC)[C@H](C)CN(C(C)=O)[C@@H](C)CO3)c1,/,/,/,-11,/,/
O=C(CSc1nnc(Cc2csc(Nc3cccc(Cl)c3)n2)o1)N1CCc2ccccc21,57*,3,-7,5,-24,19
SMILES,NadD block,DAGLB inh,sPLA2-III inh,ARNT-TACC3 inh,Neddylation inh,NadD conf
Cc1sc(NC(=O)Cc2ccc3c(c2)OCO3)nc1-c1ccc2c(c1)CCN2C(=O)c1ccc(F)cc1,35*,-1,-17,-6,-32,28
COc1ccc(Cl)cc1Nc1nc(-c2sc(NC(=O)C(C)(C)C)nc2C)cs1,39*,0,-5,-17,-25,10
CCOc1ccc(S(=O)(=O)Nc2ccc(C(=O)N/N=C/c3c(C)nn(-c4ccccc4)c3N3CCCC3)cc2)cc1,33*,0,3,-1,/,24
COc1ccccc1/C=N/NC(=O)c1ccc(CN2C(=O)c3cccc4cccc2c34)cc1,35*,-2,-4,-14,/,12
C=CCSC1=N/C(=C\c2cc(OCC)c(OC(C)=O)c([N+](=O)[O-])c2)C(=O)S1,33*,31,0,6,-27,9
Cc1cccc(N2CCN(C(=O)CCCn3c(=S)[nH]c4cc5c(cc4c3=O)OCO5)CC2)c1C,56*,0,2,4,-244,14
CCCNC(=O)N[C@H]1CC[C@H](CC(=O)NC2CCCCC2)O[C@H]1CO,/,/,/,-1,/,/
Cc1ccccc1S(=O)(=O)NCC[C@H]1CC[C@@H](NC(=O)C2CC2)[C@H](CO)O1,/,/,/,-5,/,/
O=c1nccc(N/N=C/c2ccccc2O)[nH]1,-4,-1,-1,36,-4,/
CCCNC(=O)C[C@H]1CC[C@H]2[C@@H](COc3ccc(NC(=O)Nc4ccccc4F)cc3C(=O)N2C)O1,/,/,/,-2,/,/
O=C(Nc1ccc(-c2csc(Nc3cccc(C(F)(F)F)c3)n2)cc1)c1cc([N+](=O)[O-])cc(C(F)(F)F)c1,33*,1,7,-7,-22,5
C[C@@H]1CN([C@@H](C)CO)C(=O)c2cc(NC(=O)CCC(F)(F)F)ccc2O[C@@H](C)CCCCO[C@@H]1CN(C)C(=O)Nc1ccc(F)cc1,/,/,/,5,/,/
C[C@@H]1CN([C@@H](C)CO)S(=O)(=O)c2ccc(C#CC(C)(C)O)cc2O[C@H]1CN(C)C(=O)C1CCC1,/,/,/,0,/,/
COc1ccc(NC(=O)Nc2ccc3c(c2)[C@@H]2C[C@@H](CC(=O)N(C)C)O[C@H](CO)[C@@H]2O3)cc1,/,/,/,8,/,/

# Bioassay records deposited in PubChem BioAssay by several laboratories.
